Records with an inconclusive call do not appear. Calls of active or inactive are those of the source. Unless noted, the call rests on the fitted dose curve; in most records, active means well fitted curve in either direction with a large enough effect (not every such curve was filed as active); inconclusive means small, poorly fitted or top-dose-only effect, or another doubt; inactive means flat fitted curve, though single readings scatter.
How the values were obtained:
[1] = molecular target: Glucocorticoid receptor (Homo sapiens) (UniProt P04150); experiment: GR-GFP Redistribution (AID 450;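 active means compounds whose dose series gives a full or clear partial fitted curve of increased nuclear translocation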; further: potency means the concentration at half of the fitted maximal effect); conditions: U2OS GR-GFP nuclear translocation, laser cytometry, 2 h
[2] = molecular target: Glucocorticoid receptor (Homo sapiens) (UniProt P04150); experiment: GR-EFC Redistribution (AID 451; calls by dose curve; further: potency means the concentration at half of the fitted maximal effect); conditions: CHO-K1 GR-EFC translocation, beta-gal luminescence, 2 h
Outline: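 CHO-K1 cells expressing nuclear EA and GR-ED fragments of b-gal; compounds titrated up to 46 uM final, 2 h at 37 C. GR nuclear translocation read as complemented b-gal luminescence after 1 h RT detection.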

[3] = molecular target: Mitogen-activated protein kinase 10 (Mus musculus) (UniProt Q61831); experiment: JNK3 AlphaScreen Assay (AID 530); conditions: JNK3 lysate, c-Jun phosphorylation; series mostly up to 11.4 µM;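 further: kinase came from lysate of stimulated human HepG2 cells; signal reports phosphorylation of biotinylated GST-cJun 1-79 at Ser73 with 10 µM ATP; on the % scale 0 is the no-effect control and ±100 the full control effect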
Outline: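 HepG2 lysate (IL-1b/TNFa pre-activated) + biotin-GST-cJun 1-79 + anti-pSer73 cJun; cpd titration, 15 min RT; ATP 10 uM start; Tris pH 7.6, MgCl2, DTT, vanadate; beads in EDTA buffer; AlphaScreen.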

[4] = molecular target: 3',5'-cyclic-AMP phosphodiesterase 4B (Homo sapiens) (UniProt Q07343); experiment: qHTS Assay for Inhibitors of PDE-IV (AID 607; active means well fitted activation curve with a large enough effect in the main read-out, with a control signal flat, not every such curve was filed as active; further: % of control where 0% means no effect); conditions: HEK293 ACTOne CNG channel cells, membrane potential fluorescence; series mostly up to 22.9 µM
Outline: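 The readout is membrane depolarisation from a cAMP-sensing CNG channel, detected with a potential dye at ex 535/em 590. Cells were HEK293-derived (endogenous PDE-IV) at 1000 cells/well, titrated up to 22.9 uM final.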

[5] = AP1 Signaling Pathway (AID 357); conditions: ME-180 AP-1-bla reporter, EGF-induced, beta-lactamase ratio, 5 h; further: on the % scale 0 is the no-effect control and ±100 the full control effect
Outline: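 AP-1-bla ME-180 cells with beta-lactamase reporter under AP-1 response element, stimulated with EC50 EGF; compounds titrated, 5 hours at 37 degrees Celsius. CCF4 read at 460/530 nm ratio; positive and negative modulators judged by AC50.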

[6] = molecular target: Cytochrome P450 1A2 (Homo sapiens) (UniProt P05177); experiment: p450-cyp1a2 (AID 410; calls by dose curve; further: potency means the concentration at half of the fitted maximal effect;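 on activity change, negative = inhibition: -100% = full effect of reference inhibitor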); conditions: recombinant CYP1A2, luciferin-ME demethylation, luminescence; series mostly up to 11.4 µM
Outline: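 20nM CYP1A2, 100uM Luciferin-ME (=Km), 100mM KPO4; cpd 10 min RT; +NADPH regen, 60 min RT; stop/detect 20 min; luminescence. Normalized to furafylline 57 uM = full inhibition.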

[7] = NFAT Signaling Pathway (AID 444); conditions: Jurkat NFAT-bla M1, carbachol, beta-lactamase ratio, 5 h; at 7.69 µM (top of the series) unless noted;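 further: carbachol stimulus at about its EC50 of 1 µM final; on the % scale 0 is the no-effect control and ±100 the full control effect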
Outline: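 Jurkat cells with NFAT-driven β-lactamase reporter and co-expressed M1 receptor, stimulated with carbachol (final 1 uM, ~EC50), compound titration, 5 h at 37 °C. CCF4 loaded 1 h at RT; 460/530 nm ratio gave %activity and AC50.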

[8] = Stat Signaling Pathway (AID 446); conditions: ME-180 SIE beta-lactamase reporter, IL-6 stimulated, 5 h;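 further: ME-180 cervical cancer cells given 40 pM IL-6 alongside compound; SIE-controlled beta-lactamase reporter measured as 460/530 nm FRET emission ratio; on the % scale 0 is the no-effect control and ±100 the full control effect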
Outline: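 Emission at 460 and 530 nm (excitation 405 nm) reports SIE-controlled beta-lactamase in ME-180 cells. Cells received compound with 40 pM IL-6 for 5 hrs at 37 C; data scaled between 300 pM IL-6 and 125 nM JAK-inhibitor controls.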

[9] = molecular target: Guanine nucleotide-binding protein G(i) subunit alpha-1 (Homo sapiens) (UniProt P63096); experiment: qHTS Assay for Inhibitors of RGS12 GoLoco Motif Activity (Green Fluorophore) (AID 879; active means well fitted curve in the direction sought with a large enough effect; an effect the other way counts as inactive or inconclusive;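 further: 0% = labeled peptide with Gαi1 and full inhibition = labeled peptide alone without protein; negative values mean loss of peptide binding seen as reduced polarization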); conditions: Galphai1/FITC-RGS12 GoLoco peptide, fluorescence polarization; series mostly up to 57.1 µM
Outline: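 A drop in FITC polarization marked displacement of the FITC-tagged RGS12 GoLoco peptide (10 nM) from Gαi1 (50 nM). Compounds were incubated 10 min at room temperature in Tris pH 7.5 buffer containing 150 mM NaCl, 0.1 mM GDP and 0.05% NP40; unlabeled peptide titration served as control.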

[10] = molecular target: Cytochrome P450 3A4 (Homo sapiens) (UniProt P08684); experiment: qHTS Assay for Activators of Cytochrome P450 3A4 (AID 885; active means well fitted curve in the direction sought with a large enough effect; an effect the other way counts as inactive or inconclusive; further: nearly all actives have a fitted effect of over 65% in size); conditions: recombinant CYP3A4, Luciferin-PPXE luminescence, 60 min; series mostly up to 11.4 µM
Outline: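 Activators are scored by enhanced luminescence from CYP3A4 conversion of luciferin-PPXE (25uM, equal to KM) to luciferin, after 60 min at RT with an NADPH-regenerating system.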

[11] = qHTS Assay for Identification of Small Molecule Antagonists for NFkB Signaling Pathway (AID 895; active means well fitted inhibition curve with a large enough effect in the signal ratio, with a control signal flat, not every such curve was filed as active; the % refers to the signal ratio; further: potency means the concentration at half of the fitted maximal effect); conditions: NFkB beta-lactamase reporter cells, FRET ratio 460/530, stimulated with 10 pM TNF alpha; series mostly up to 38.3 µM
Outline: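 ME-180 NFkB-bla cells (beta-lactamase under NFkB response element), plated overnight, treated with compound then 10 pM TNF alpha (about EC50) for 5 hrs at 37 C. LiveBLAzer FRET read at 460/530 nm emission, 405 nm excitation.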

[12] = qHTS Assay for Identification of Small Molecule Agonists for Thrombopoietin (TPO) Signaling Pathway (AID 917; active means well fitted curve in the direction sought with a large enough effect; an effect the other way counts as inactive or inconclusive; further: on the % scale 0 is the no-effect control and ±100 the full control effect); conditions: TPO signaling pathway reporter cells, agonist qHTS, stimulated with TPO at its EC50; series mostly up to 38.5 µM
Outline: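 Cell-based luciferase reporter screen. Mouse Ba/F3 line stably expressing human TPO receptor; IL-3 removed overnight before plating. Co-treatment with compound and EC50 TPO (26 pM), 24 hrs at 37 C, then luminescence.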

[13] = molecular target: Muscarinic acetylcholine receptor M1 (Rattus norvegicus) (UniProt P08482); experiment: qHTS Assay for Antagonists of Acetylcholine Muscarinic M1 Receptor: Measurement of IP-One Response (AID 944; active means well fitted curve in the direction sought with a large enough effect; an effect the other way counts as inactive or inconclusive; further: nearly all actives have a fitted effect of over 75% in size); conditions: CHO-M1 cells, IP-One HTRF, antagonist mode; series mostly up to 46.1 µM
Outline: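 Read-out: HTRF competition between d2-IP1 and Eu-cryptate anti-IP1 antibody, emission 620 and 665 nm. Stimulus was carbachol, EC80 (200 nM), for 30 min in M1-CHO cells (rat receptor), after 10 min compound pre-treatment.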

[14] = molecular target: Pyruvate kinase (Leishmania mexicana) (UniProt Q27686); experiment: qHTS Validation Assay for Inhibitors of Leishmania Mexicana Pyruvate Kinase (AID 945; active means well fitted curve in the direction sought with a large enough effect; an effect the other way counts as inactive or inconclusive;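 further: 0% = DMSO only neutral control wells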); conditions: purified L. mexicana pyruvate kinase, enzyme activity, E451W mutant enzyme; series mostly up to 57.5 µM
Outline: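 Read-out: luminescence from PKLight stop/detection reagent, data normalized to DMSO. Reaction: 0.2 nM E451W LmPYK, 0.5 mM PEP, 0.1 mM ADP, pH 7.2, 1 h room temperature.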

[15] = molecular target: Pyruvate kinase PKM (Homo sapiens) (UniProt P14618); experiment: qHTS Assay for Activators of Human Muscle Pyruvate Kinase (AID 954; active means well fitted curve in the direction sought with a large enough effect, not every such curve was filed as active;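 further: 0% = uninhibited enzyme and -100% = no enzyme or full thiadiazolimine inhibition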); conditions: purified human muscle pyruvate kinase, luciferase-coupled luminescence, 1 h; series mostly up to 57.5 µM
Outline: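 PKM2, human, >95% pure, 0.1 nM; PEP 0.5 mM (Km), ADP 0.1 mM; 50 mM imidazole pH 7.2, 50 mM KCl, 0.01% Tween 20, 0.05% BSA; 1 h RT; luciferase luminescence readout.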

[16] = molecular target: alpha-glucosidase (Oryza sativa, rice) (UniProt Q653V4); experiment: Counterscreen for Glucocerebrosidase Inhibitors: qHTS Assay for Rice alpha-Glucosidase at pH 5.0 (AID 997; active means well fitted curve in the direction sought with a large enough effect; an effect the other way counts as inactive or inconclusive;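 further: 0% = full activity with enzyme and -100% = basal without enzyme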); conditions: rice alpha-glucosidase enzyme activity; series mostly up to 76.9 µM
Outline: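 Endpoint fluorogenic assay at pH 5.0: compounds (0.7 nM to 77 uM) titrated against 4 nM rice enzyme and 400 uM 4-MU-alpha-glucoside for 20 min at room temperature; NaOH/glycine stop, read ex 365/em 440 nm, Hill-fitted AC50.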

[17] = molecular target: Alpha-galactosidase A (Homo sapiens) (UniProt P06280); experiment: Counterscreen for Glucocerebrosidase Inhibitors: qHTS Assay for Human alpha-Galactosidase at pH 4.5 (AID 992; active means well fitted curve in the direction sought with a large enough effect; an effect the other way counts as inactive or inconclusive; further: 0% is about no effect); conditions: purified enzyme, fluorogenic substrate; series mostly up to 76.9 µM
Outline: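 Fluorogenic 4-MU alpha-D-galactoside (80 uM) hydrolysis, 2 nM enzyme, pH 4.5 citrate buffer + 0.005% Tween-20; 20 min RT; NaOH/glycine pH 10 stop; Ex365/Em440. Compounds titrated 0.7 nM–77 uM; Hill-equation AC50.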

[18] = molecular target: Cytochrome P450 2D6 (Homo sapiens) (UniProt P10635); experiment: qHTS Assay for Inhibitors and Substrates of Cytochrome P450 2D6 (AID 891; active means well fitted curve in the direction sought with a large enough effect; an effect the other way counts as inactive or inconclusive;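 further: luciferin methyl ether substrate demethylated by CYP2D6 with NADPH regeneration; on the % scale 0 is the no-effect control and ±100 the full control effect; nearly all actives have a fitted effect of over 60% in size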); conditions: recombinant CYP2D6, luciferin-ME EGE luminescence; series mostly up to 11.4 µM
Outline: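 Luminescent read-out of luciferin formed by 5 nM human CYP2D6 demethylating 30 uM Luciferin-ME EGE (Km level) over 60 min at room temperature after NADPH regeneration addition. Data normalized to full inhibition by 1.43 uM quinidine.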

[19] = molecular target: Cytochrome P450 2C19 (Homo sapiens) (UniProt P33261); experiment: qHTS Assay for Inhibitors and Substrates of Cytochrome P450 2C19 (AID 899; active means well fitted curve in the direction sought with a large enough effect; an effect the other way counts as inactive or inconclusive; further: on the % scale 0 is the no-effect control and ±100 the full control effect; nearly all actives have a fitted effect of over 60% in size); conditions: recombinant CYP2C19, luciferin-H EGE luminescence; series mostly up to 11.4 µM
Outline: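 Signal comes from luciferase acting on luciferin released by CYP2C19-mediated hydroxylation of Luciferin-H EGE, 10uM (KM). Assay mix: 5nM enzyme, 50mM KPO4; 60 min at 37C with NADPH regeneration. Data normalized against 57uM ketoconazole.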

[20] = at 7.69 µM (top of the series) unless noted

3',5'-cyclic-AMP phosphodiesterase 4B (Homo sapiens), sequence (Q07343 whole entry, looked up): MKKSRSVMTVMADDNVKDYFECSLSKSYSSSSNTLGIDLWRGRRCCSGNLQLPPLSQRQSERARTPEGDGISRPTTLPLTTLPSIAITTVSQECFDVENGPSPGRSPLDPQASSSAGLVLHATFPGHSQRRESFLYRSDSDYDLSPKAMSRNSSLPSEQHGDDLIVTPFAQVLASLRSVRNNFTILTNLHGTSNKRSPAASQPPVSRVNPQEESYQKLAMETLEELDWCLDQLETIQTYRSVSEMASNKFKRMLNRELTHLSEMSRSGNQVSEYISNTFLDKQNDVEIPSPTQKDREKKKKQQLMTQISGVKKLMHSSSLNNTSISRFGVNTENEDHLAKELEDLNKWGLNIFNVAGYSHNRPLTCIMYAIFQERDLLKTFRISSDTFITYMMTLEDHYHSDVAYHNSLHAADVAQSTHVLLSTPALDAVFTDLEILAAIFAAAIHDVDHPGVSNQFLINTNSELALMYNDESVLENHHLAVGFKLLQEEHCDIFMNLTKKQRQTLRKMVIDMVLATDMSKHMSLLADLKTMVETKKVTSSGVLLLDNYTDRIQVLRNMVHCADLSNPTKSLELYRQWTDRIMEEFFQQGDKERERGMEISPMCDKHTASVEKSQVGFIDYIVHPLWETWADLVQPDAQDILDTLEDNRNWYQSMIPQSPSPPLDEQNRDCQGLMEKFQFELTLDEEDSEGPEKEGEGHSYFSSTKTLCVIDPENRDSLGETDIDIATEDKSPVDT
Glucocorticoid receptor (Homo sapiens), sequence (P04150 whole entry, looked up, the tested form may be a part): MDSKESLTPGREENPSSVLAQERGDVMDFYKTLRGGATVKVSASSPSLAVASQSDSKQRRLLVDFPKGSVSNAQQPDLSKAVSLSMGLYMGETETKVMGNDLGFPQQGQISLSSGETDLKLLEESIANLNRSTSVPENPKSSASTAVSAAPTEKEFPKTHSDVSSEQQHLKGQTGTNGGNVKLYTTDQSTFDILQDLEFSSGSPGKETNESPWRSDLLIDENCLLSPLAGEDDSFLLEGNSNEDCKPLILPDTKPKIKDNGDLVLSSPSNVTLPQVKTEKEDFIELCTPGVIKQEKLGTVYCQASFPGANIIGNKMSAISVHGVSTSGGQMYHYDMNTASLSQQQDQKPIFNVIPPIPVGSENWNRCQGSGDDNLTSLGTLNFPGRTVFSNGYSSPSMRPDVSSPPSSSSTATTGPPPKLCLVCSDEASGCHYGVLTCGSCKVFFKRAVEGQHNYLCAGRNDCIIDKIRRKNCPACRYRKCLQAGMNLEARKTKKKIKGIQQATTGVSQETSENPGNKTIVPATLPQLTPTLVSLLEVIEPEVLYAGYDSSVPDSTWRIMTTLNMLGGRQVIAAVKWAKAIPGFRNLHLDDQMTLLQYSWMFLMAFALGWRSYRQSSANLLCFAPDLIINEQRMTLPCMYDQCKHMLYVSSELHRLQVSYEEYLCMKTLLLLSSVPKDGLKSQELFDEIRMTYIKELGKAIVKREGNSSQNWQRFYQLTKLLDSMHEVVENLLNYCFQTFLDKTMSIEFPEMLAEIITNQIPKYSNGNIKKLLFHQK
Cytochrome P450 1A2 (Homo sapiens), sequence (P05177 whole entry, looked up): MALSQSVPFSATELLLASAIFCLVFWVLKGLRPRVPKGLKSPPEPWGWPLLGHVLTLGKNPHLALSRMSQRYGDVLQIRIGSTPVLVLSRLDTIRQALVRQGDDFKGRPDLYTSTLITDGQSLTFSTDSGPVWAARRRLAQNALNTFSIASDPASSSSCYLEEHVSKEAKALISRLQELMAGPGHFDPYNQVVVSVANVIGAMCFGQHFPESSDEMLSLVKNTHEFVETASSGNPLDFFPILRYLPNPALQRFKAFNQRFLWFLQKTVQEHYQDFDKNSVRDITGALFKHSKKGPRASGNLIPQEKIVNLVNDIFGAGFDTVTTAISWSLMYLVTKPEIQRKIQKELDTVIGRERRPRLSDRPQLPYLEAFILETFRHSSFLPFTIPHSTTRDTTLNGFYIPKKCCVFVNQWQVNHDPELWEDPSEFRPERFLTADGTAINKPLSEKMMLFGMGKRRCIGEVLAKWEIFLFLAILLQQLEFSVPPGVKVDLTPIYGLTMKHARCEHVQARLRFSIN
Pyruvate kinase PKM (Homo sapiens), sequence (P14618 whole entry, looked up): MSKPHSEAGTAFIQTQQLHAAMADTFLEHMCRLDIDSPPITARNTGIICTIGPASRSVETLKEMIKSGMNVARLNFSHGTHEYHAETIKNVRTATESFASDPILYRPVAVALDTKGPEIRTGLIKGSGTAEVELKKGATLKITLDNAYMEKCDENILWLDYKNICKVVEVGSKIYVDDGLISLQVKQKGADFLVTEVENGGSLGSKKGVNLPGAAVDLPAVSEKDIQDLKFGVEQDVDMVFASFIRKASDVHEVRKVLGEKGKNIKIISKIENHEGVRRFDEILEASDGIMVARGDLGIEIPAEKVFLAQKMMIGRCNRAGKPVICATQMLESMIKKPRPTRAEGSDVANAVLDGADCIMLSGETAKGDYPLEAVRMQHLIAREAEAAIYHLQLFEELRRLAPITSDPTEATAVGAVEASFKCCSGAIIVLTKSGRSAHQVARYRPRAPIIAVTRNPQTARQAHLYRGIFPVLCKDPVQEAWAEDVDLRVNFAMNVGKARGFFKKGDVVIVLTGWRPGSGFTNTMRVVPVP
Guanine nucleotide-binding protein G(i) subunit alpha-1 (Homo sapiens), sequence (P63096 whole entry, looked up): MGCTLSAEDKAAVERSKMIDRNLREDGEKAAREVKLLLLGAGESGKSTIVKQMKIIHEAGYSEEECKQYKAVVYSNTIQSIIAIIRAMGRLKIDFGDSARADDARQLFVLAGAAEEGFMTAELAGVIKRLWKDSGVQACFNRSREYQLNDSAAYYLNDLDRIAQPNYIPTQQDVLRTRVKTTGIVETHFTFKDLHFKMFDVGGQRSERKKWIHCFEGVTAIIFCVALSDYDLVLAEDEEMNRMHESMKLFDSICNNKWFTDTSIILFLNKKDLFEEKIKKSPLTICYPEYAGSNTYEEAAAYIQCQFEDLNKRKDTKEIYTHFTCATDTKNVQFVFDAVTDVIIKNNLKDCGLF
Muscarinic acetylcholine receptor M1 (Rattus norvegicus), sequence (P08482 whole entry, looked up): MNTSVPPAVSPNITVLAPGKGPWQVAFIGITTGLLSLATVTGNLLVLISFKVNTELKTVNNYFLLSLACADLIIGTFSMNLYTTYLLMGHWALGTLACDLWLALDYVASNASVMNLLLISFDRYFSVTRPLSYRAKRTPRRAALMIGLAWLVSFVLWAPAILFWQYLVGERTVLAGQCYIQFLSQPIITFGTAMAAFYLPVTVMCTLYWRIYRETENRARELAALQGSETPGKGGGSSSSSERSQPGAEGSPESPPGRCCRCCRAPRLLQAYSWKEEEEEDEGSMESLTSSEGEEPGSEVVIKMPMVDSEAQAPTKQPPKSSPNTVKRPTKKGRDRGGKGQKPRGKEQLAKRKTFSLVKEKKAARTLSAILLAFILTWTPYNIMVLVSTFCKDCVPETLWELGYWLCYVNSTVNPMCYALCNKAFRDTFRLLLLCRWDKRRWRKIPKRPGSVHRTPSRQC
Pyruvate kinase (Leishmania mexicana), sequence (Q27686 2-499 E452W): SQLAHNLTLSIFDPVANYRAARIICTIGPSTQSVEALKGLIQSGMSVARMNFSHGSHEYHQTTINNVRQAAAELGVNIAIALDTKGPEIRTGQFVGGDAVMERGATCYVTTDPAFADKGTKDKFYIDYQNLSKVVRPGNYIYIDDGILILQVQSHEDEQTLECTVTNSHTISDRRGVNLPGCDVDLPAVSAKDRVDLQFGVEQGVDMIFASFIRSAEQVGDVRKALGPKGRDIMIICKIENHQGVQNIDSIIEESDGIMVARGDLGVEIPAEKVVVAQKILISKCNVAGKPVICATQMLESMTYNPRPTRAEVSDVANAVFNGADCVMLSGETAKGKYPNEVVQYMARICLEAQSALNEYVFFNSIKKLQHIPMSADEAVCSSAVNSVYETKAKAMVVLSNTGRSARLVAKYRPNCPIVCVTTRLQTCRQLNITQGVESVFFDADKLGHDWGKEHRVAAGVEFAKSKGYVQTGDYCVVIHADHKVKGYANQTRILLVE
Alpha-galactosidase A (Homo sapiens), sequence (P06280 whole entry, looked up): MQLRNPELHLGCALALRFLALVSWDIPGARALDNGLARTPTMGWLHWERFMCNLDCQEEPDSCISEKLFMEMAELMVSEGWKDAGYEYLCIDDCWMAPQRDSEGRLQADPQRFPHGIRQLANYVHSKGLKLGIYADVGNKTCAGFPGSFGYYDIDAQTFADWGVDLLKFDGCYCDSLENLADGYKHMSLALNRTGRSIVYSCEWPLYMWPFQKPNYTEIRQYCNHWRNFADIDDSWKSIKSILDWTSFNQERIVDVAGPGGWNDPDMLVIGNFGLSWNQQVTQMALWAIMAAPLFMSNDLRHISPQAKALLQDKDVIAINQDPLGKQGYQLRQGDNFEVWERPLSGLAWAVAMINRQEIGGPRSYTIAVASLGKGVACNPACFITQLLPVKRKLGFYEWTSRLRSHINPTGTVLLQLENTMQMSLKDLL
Cytochrome P450 3A4 (Homo sapiens), sequence (P08684 whole entry, looked up): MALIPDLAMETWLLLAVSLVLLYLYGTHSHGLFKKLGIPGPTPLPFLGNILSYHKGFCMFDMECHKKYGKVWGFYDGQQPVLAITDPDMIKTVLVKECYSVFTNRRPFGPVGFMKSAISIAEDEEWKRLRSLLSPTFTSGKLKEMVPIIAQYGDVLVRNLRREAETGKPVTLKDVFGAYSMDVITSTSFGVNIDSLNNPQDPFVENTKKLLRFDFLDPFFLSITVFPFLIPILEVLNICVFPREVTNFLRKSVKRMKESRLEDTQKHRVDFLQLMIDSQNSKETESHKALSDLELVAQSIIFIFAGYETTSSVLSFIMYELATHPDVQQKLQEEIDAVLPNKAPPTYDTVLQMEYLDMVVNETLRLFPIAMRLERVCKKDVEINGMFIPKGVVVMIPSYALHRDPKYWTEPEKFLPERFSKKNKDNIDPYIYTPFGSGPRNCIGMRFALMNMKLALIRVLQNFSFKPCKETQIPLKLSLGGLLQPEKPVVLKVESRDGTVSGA

N#CCCn1c(=O)c(-c2ccccc2)nc2cnc(N3CCNCC3)nc21
inactive: Potency [1] > 9.22 µM | Potency [2] > 46 µM | Potency [3] | Potency [4]

COc1ncc2nc(-c3cc(F)cc(F)c3)c(=O)n(CCc3ccccc3)c2n1
inactive: Potency [1] > 9.22 µM | Potency [2] > 46 µM | Potency [3]

C[C@@H](Cc1ccccc1)Nc1ncnc2c1ncn2[C@@H]1O[C@@H](CO)[C@H](O)[C@@H]1O
inactive: activity change, negative = inhibition [5, 20] -12.1% [at 38 µM] | Potency [6] | activity change, negative = inhibition [7] -0.283% [at 38 µM] | activity, negative = inhibition [8, 20] -0.703% [at 38 µM] | Potency [1] > 46 µM | Potency [2] > 46 µM | Potency [3] | Potency [4] | outcome [9] | Potency [10] | outcome [12] | Potency [13] | outcome [14] | outcome [15] | Potency [16]
active: Potency [11] 3.98 µM

C(=C/c1ccccc1)/CN1CCN(C(c2ccccc2)c2ccccc2)CC1
inactive: activity change, negative = inhibition ([5]; at 17.2 µM (top of the series)) -10.7% | activity change, negative = inhibition ([5]; at 38 µM (top of the series)) -3.02% | activity, negative = inhibition ([8]; at 17.2 µM (top of the series)) -6.97% | activity, negative = inhibition ([8]; at 38 µM (top of the series)) 12.7% | Potency [3] | Potency [4]

NC(=O)c1ncn([C@@H]2O[C@@H](CO)[C@@H](O)[C@H]2O)n1
inactive: activity change, negative = inhibition [5, 20] 18.3% [at 38 µM] | Potency [6] | activity change, negative = inhibition [7] 17% [at 38 µM] | activity, negative = inhibition [8, 20] -14.5% [at 38 µM] | Potency [1] > 46 µM | Potency [2] > 46 µM | Potency [3] | Potency [4]

O=[N+]([O-])c1ccc(CSc2ncnc3c2ncn3[C@@H]2O[C@@H](CO)[C@@H](O)[C@H]2O)cc1
inactive: activity change, negative = inhibition [5, 20] -12.2% [at 38 µM] | Potency [6] | activity change, negative = inhibition [7] 11% [at 38 µM] | activity, negative = inhibition [8, 20] 29.7% [at 38 µM] | Potency [1] > 46 µM | Potency [2] > 46 µM | Potency [3] | Potency [4] | outcome [9] | Potency [11] | outcome [12] | Potency [13] | outcome [15] | outcome [17] | Potency [16]

CSc1ccc(NC(=O)Nc2cc(C)ccn2)cc1
active: Potency [6] 0.501 µM
inactive: activity change, negative = inhibition [5, 20] 0.23% | activity change, negative = inhibition [7] -18.9% | activity, negative = inhibition [8, 20] -7.77% | Potency [1] > 46 µM | Potency [2] > 9.22 µM | Potency [3] | Potency [4]

CC1=C(C(=O)O)N2C(=O)[C@@H](NC(=O)[C@@H](N)C3=CCC=CC3)[C@@H]2SC1
inactive: activity change, negative = inhibition [5, 20] 0.806% [at 38 µM] | Potency [6] | activity change, negative = inhibition [7] 1.78% [at 38 µM] | activity, negative = inhibition [8, 20] -5.32% [at 38 µM] | Potency [1] > 46 µM | Potency [2] > 46 µM | Potency [3] | Potency [4] | outcome [9] | Potency [10] | Potency [18] | Potency [19] | outcome [12] | Potency [13] | outcome [14] | outcome [15] | outcome [17] | Potency [16]
